# Measured values published in the supplement of paper PMC6992640.
# ± gives the standard deviation of the averaged measurements.
# System: HCI11 (cells of an ER-positive luminal breast cancer xenograft)
# Experiment: cell viability (% of vehicle); higher = less cytotoxic
# Settings: 10 µM; 72 h
# 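Further: PDX cells carrying CMV promoter-driven luciferase, viability read as total photon flux per second by IVIS imaging following D-luciferin, vehicle control 0.1% DMSO.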
row,Structure (SMILES),cell viability
1,CC(C)C(N)C(=O)OCCOCn1cnc2c(=O)nc(N)[nH]c21.Cl (stereo unspecified) [Valaciclovir HCl],88.8
2,CC1CCOC2Cn3cc(C(=O)NCc4ccc(F)cc4F)c(=O)c(O)c3C(=O)N12 (stereo unspecified),137
3,CC(S)C(=O)NCC(=O)O (stereo unspecified) [Tiopronin (Thiola)],107
4,CCCCC(=O)OC1CCC2C3CCc4cc(O)ccc4C3CCC12C (stereo unspecified) [Estradiol valerate],91.3
5,NC1CCCCC1N.O=C([O-])C(=O)[O-].[Pt+2] (stereo unspecified) [Oxaliplatin],114
6,COc1cc(Nc2ncc3c(n2)-c2ccc(Cl)cc2C(c2c(F)cccc2OC)=NC3)ccc1C(=O)O [MLN8237 (Alisertib)],100
7,C[N+](C)(CCOc1ccccc1)Cc1ccccc1.O=C(O)c1cc2ccccc2cc1[O-] [Bephenium Hydroxynaphthoate],125
8,CCC(C(C)O)n1ncn(-c2ccc(N3CCN(c4ccc(OCC5COC(Cn6cncn6)(c6ccc(F)cc6F)C5)cc4)CC3)cc2)c1=O (stereo unspecified) [Posaconazole],64.1
9,NC(=O)C1CCCc2c1[nH]c1ccc(Cl)cc21 (stereo unspecified),128
10,Nc1cc(C(Cl)=C(Cl)Cl)c(S(N)(=O)=O)cc1S(N)(=O)=O [Clorsulon],106
11,Nc1nc(=O)c2ncn(COC(CO)CO)c2[nH]1 [Ganciclovir],97.9
12,CNNCc1ccc(C(=O)NC(C)C)cc1.Cl [Procarbazine HCl],99.7
13,CC(=O)N1CCN(c2ccc(OCC3COC(Cn4ccnc4)(c4ccc(Cl)cc4Cl)O3)cc2)CC1 (stereo unspecified) [Ketoconazole],102
14,COC(=O)C1=C(C)NC(C)=C(C(=O)OC(C)C)C1c1cccc2nonc12 (stereo unspecified) [Isradipine (Dynacirc)],91.9
15,Br.CN1CCCC1Cc1c[nH]c2ccc(CCS(=O)(=O)c3ccccc3)cc12 (stereo unspecified) [Eletriptan HBr],86.1
16,CCN(CC)CCOC(=O)C(c1ccccc1)c1ccccc1.Cl [Adiphenine HCl],94.9
17,CCCN1CCCCC1C(=O)Nc1c(C)cccc1C.Cl.O (stereo unspecified) [Ropivacaine hydrochloride monohydrate],96.1

# System: HCI13 (cells of an ER-positive luminal breast cancer xenograft)
# Experiment: as above
# Settings: 10 µM; 72 h
row,Structure (SMILES),cell viability
1,COC(=O)C(c1ccccc1Cl)N1CCc2sccc2C1.O=S(=O)(O)O (stereo unspecified) [Clopidogrel],103 ± 4.8
2,CC(C)(C)C(=O)C(Oc1ccc(Cl)cc1)n1ccnc1 (stereo unspecified) [Climbazole],86.4 ± 8.3
3,CCCN(CCC)CCc1cccc2c1CC(=O)N2.Cl [Ropinirole HCl],95.9 ± 8.2
4,CCCC(=O)Nc1ccc(OCC(O)CNC(C)C)c(C(C)=O)c1.Cl (stereo unspecified) [Acebutolol HCl],76.3 ± 3.2
5,O=C(O)C=Cc1ccccc1 [Cinnamic acid],107 ± 15
6,Nc1nc(=O)c2nc(CNc3ccc(C(=O)NC(CCC(=O)O)C(=O)O)cc3)cnc2[nH]1 (stereo unspecified) [Folic acid],101 ± 2.8
7,OCC(O)CN1CCN(c2ccccc2)CC1 (stereo unspecified) [Dropropizine],66 ± 10
8,CN(C)CCC(c1ccccc1)c1ccccn1.O=C(O)C=CC(=O)O (stereo unspecified) [Pheniramine Maleate],94.008 ± 0.0093
9,CC(C)(C)c1cc(NC(=O)Nc2ccc(-c3cn4c(n3)sc3cc(OCCN5CCOCC5)ccc34)cc2)no1 [Quizartinib (AC220)],94 ± 17
10,O=c1nc[nH]c2c1ncn2C1CCC(CO)O1 (stereo unspecified) [Didanosine],99.18 ± 0.8
11,CC1(C)SC2C(NC(=O)Cc3ccccc3)C(=O)N2C1C(=O)[O-].[Na+] (stereo unspecified) [Penicillin G Sodium],70.7 ± 9.5
12,CCCCC(=O)N(Cc1ccc(-c2ccccc2-c2nnn[nH]2)cc1)[C@H](C(=O)O)C(C)C.CCOC(=O)[C@H](C)C[C@@H](Cc1ccc(-c2ccccc2)cc1)NC(=O)CCC(=O)O,87.9 ± 5.7
13,Clc1ccc(COC(Cn2ccnc2)c2ccc(Cl)cc2Cl)c(Cl)c1 (stereo unspecified) [Miconazole],47.3 ± 10
14,O=C(O)[C@H](O)[C@@H](O)C(=O)O.c1cnc2cc3c(cc2n1)C1CNC[C@@H]3C1 [Varenicline Tartrate],128.8 ± 0.16
15,CN(C)CCC(c1ccc(Cl)cc1)c1ccccn1.O=C(O)C=CC(=O)O (stereo unspecified) [Chlorpheniramine Maleate],178 ± 38
16,Nc1nc(CC(=O)Nc2ccc(CCNCC(O)c3ccccc3)cc2)cs1 (stereo unspecified) [Mirabegron (YM178)],140 ± 13
17,CCCS(=O)c1ccc2nc(NC(=O)OC)[nH]c2c1 (stereo unspecified) [Albendazole Oxide],68.2 ± 9.5
18,C=C1C(CO)C(O)CC1n1cnc2c(=O)nc(N)[nH]c21.O (stereo unspecified) [Entecavir Hydrate],82.7 ± 5.4
19,Cc1ccccc1C(OCCN(C)C)c1ccccc1.O=C(O)CC(O)(CC(=O)O)C(=O)O (stereo unspecified) [Orphenadrine Citrate],108 ± 15
20,CCC(C)C(=O)OC1CC(C)C=C2C=CC(C)C(CCC3CC(O)CC(=O)O3)C21 (stereo unspecified) [Lovastatin],131 ± 14

row,Structure (SMILES),cell viability
1,CN1CCC(=C2c3ccccc3CCc3sccc32)CC1.O=C(O)CC(O)C(=O)O [Pizotifen Malate],167 ± 21
2,COCCCOc1cc(CC(CC(N)C(O)CC(C(=O)NCC(C)(C)C(N)=O)C(C)C)C(C)C)ccc1OC.COCCCOc1cc(CC(CC(N)C(O)CC(C(=O)NCC(C)(C)C(N)=O)C(C)C)C(C)C)ccc1OC.O=C(O)C=CC(=O)O (stereo unspecified) [Aliskiren Hemifumarate],107 ± 2.1
3,CC(C)C(N)C(=O)OCCOCn1cnc2c(=O)nc(N)[nH]c21.Cl (stereo unspecified) [Valaciclovir HCl],94.7 ± 8.2
4,CC1CCOC2Cn3cc(C(=O)NCc4ccc(F)cc4F)c(=O)c(O)c3C(=O)N12 (stereo unspecified),74.39 ± 0.7
5,CC(S)C(=O)NCC(=O)O (stereo unspecified) [Tiopronin (Thiola)],105 ± 18
6,CCCCC(=O)OC1CCC2C3CCc4cc(O)ccc4C3CCC12C (stereo unspecified) [Estradiol valerate],182 ± 36
7,NC1CCCCC1N.O=C([O-])C(=O)[O-].[Pt+2] (stereo unspecified) [Oxaliplatin],89 ± 12
8,COc1cc(Nc2ncc3c(n2)-c2ccc(Cl)cc2C(c2c(F)cccc2OC)=NC3)ccc1C(=O)O [MLN8237 (Alisertib)],94.9 ± 14
9,C[N+](C)(CCOc1ccccc1)Cc1ccccc1.O=C(O)c1cc2ccccc2cc1[O-] [Bephenium Hydroxynaphthoate],103 ± 21
10,CCC(C(C)O)n1ncn(-c2ccc(N3CCN(c4ccc(OCC5COC(Cn6cncn6)(c6ccc(F)cc6F)C5)cc4)CC3)cc2)c1=O (stereo unspecified) [Posaconazole],79.9 ± 3.4
11,NC(=O)C1CCCc2c1[nH]c1ccc(Cl)cc21 (stereo unspecified),148 ± 9
12,Nc1cc(C(Cl)=C(Cl)Cl)c(S(N)(=O)=O)cc1S(N)(=O)=O [Clorsulon],194 ± 11
13,Nc1nc(=O)c2ncn(COC(CO)CO)c2[nH]1 [Ganciclovir],112 ± 17
14,CNNCc1ccc(C(=O)NC(C)C)cc1.Cl [Procarbazine HCl],104 ± 21
15,CC(=O)N1CCN(c2ccc(OCC3COC(Cn4ccnc4)(c4ccc(Cl)cc4Cl)O3)cc2)CC1 (stereo unspecified) [Ketoconazole],76 ± 1.8
16,COC(=O)C1=C(C)NC(C)=C(C(=O)OC(C)C)C1c1cccc2nonc12 (stereo unspecified) [Isradipine (Dynacirc)],109 ± 6.2
17,Br.CN1CCCC1Cc1c[nH]c2ccc(CCS(=O)(=O)c3ccccc3)cc12 (stereo unspecified) [Eletriptan HBr],83.7 ± 7.3
18,CCN(CC)CCOC(=O)C(c1ccccc1)c1ccccc1.Cl [Adiphenine HCl],57.1 ± 3.2
19,CCCN1CCCCC1C(=O)Nc1c(C)cccc1C.Cl.O (stereo unspecified) [Ropivacaine hydrochloride monohydrate],110.3 ± 0.64
